Screens from PubChem BioAssay.
Only some compounds are listed: those with a hit (about 19% of all), similar ones and a draw of the others.
TDP1 cell CPT: growth inhibition of DT40 Tdp1-/-;hTDP1 cells with camptothecin (screen for TDP1 inhibitors); chicken DT40 Tdp1-/-;hTDP1 cells + 20 nM CPT, ATP luminescence, 48 h; Potency, µM (doses to about 46.2 µM), for inactives: at the top dose activity change, negative = growth inhibition, most hits filed as inhibitors; actives 12% (n = 420,000); AID 686979; further: nearly all actives have a fitted effect of over 55% in size
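Cell growth measured by CellTiter-Glo luminescence after a minimum 48 h, 37 C compound exposure with 20 nM CPT in Tdp1-knockout DT40 cells stably expressing hTDP1, seeded 400/well; qHTS titration format.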
TDP1 cell noCPT: qHTS for Inhibitors of human tyrosyl-DNA phosphodiesterase 1 (TDP1): qHTS in cells in absence of CPT; DT40 Tdp1-/- hTDP1 cells, no CPT, ATP luminescence, 48 h; Potency, µM (top dose mostly 46.2 µM), inactives show at the top dose activity change, negative = growth inhibition, hits mostly inhibitors; actives 15% (n = 420,000); AID 686978, 2013; further: nearly all actives have a fitted effect of over 55% in size
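Stably hTDP1-transfected Tdp1-null chicken DT40 cells were treated with library compounds minus camptothecin and grown for at least 48 hr at 37 °C, after which cellular ATP was quantified by luminescence.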
HT1080NT lethal: kills 2HG-producing HT-1080-NT fibrosarcoma cells; HT-1080-NT fibrosarcoma viability, CellTiter-Glo ATP luminescence, 48 h; Potency, µM (doses to about 46.1 µM), for inactives: at the top dose activity, negative = less viability, usual class: cytotoxic; actives 1.6% (n = 360,000); AID 686970;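 further: NT is the 2HG producing partner of a matched IDH1 knockdown line; 0% = DMSO-treated cells and -100% = media-only wells without cells; nearly all actives have a fitted effect of over 55% in size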
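Viability of the 2HG-overproducing fibrosarcoma line after 48 hours of compound exposure at 37 degrees C was determined by luminescence with CellTiter-Glo, and concentration-effect curves were then fitted and categorized.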
HT1080 IDH1KD tx: HT-1080 IDH1 knockdown cell toxicity (counter line); HT-1080 IDH1 knockdown viability, ATP luminescence, 48 h; Potency, µM (series often up to 46.1 µM), inactives show at the top dose activity, negative = toxicity, usual class: cytotoxic; actives 2% (n = 360,000);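 further: 0% = DMSO wells and -100% = cell-free medium wells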
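Assay cells: HT-1080 with IDH1 knockdown, 750 per well, RPMI/5% FBS. Exposure: 48 h at 37 °C following 2 h pre-incubation. Read: CellTiter-Glo luminescence; fitted concentration-response, curve class assigned.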
KB-V1 MDR tox: KB-V1 MDR subline cytotoxicity; KB-V1 MDR cells viability, CellTiter-Glo, 72 h; Potency, µM (highest dose often 46.1 µM), usual class: cytotoxic; actives 3.4% (n = 400,000); AID 1347076; further: nearly all actives have a fitted effect of over 60% in size
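Compound-treated KB-V1 multidrug-resistant cells, 72 h, 37 degrees C; viability by CellTiter-Glo. Fitted qHTS curves give the values.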
KB-3-1 tox: KB-3-1 parental cell cytotoxicity; KB-3-1 viability, CellTiter-Glo ATP luminescence, 72 h; Potency, µM (highest dose often 46.1 µM), hits mostly cytotoxic; actives 1.4% (n = 400,000); AID 1347075; further: nearly all actives have a fitted effect of over 60% in size
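Viability of parental KB-3-1 cells, measured by CellTiter-Glo luminescence, followed a 72 h incubation at 37 °C with pinned compounds in phenol-red-free DMEM containing 10% FBS.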
* = called active by the depositor; i = inactive; ? = inconclusive; . = not tested or not shown; [ ] = remark or other dose. The call rests on the fitted dose curve; in most records, active means well fitted curve in the direction sought with a large enough effect; inconclusive means small, poorly fitted or top-dose-only effect, or another doubt; inactive means no such curve, though single readings can be large; an effect the other way counts as inactive or inconclusive. Unless noted, on the % scale 0 is the no-effect control and ±100 the full control effect; potency means the concentration at half of the fitted maximal effect.

SMILES	TDP1 cell CPT	TDP1 cell noCPT	HT1080NT lethal	HT1080 IDH1KD tx	KB-V1 MDR tox	KB-3-1 tox
CCCCCC(=O)N(Cc1ccccc1)c1c(N)n(CCOC)c(=O)[nH]c1=O	-4%	-11%	-3%	1%	i	i
c1cc2c(cc1CNc1ccc(N3CCOCC3)cc1)OCO2	.	.	.	.	i	i
COc1cc(CC(=O)OCC(=O)c2ccc3c(c2)OCCO3)cc(OC)c1OC	1.3µM*	1.3µM*	1.6µM*	1.5µM*	0.73µM*	1µM*
CCOc1ccccc1N1CCN(C(=O)Cc2ccc(S(=O)(=O)N3CCOCC3)s2)CC1	?	21µM*	-3%	1%	23µM*	i
Cc1ccc(-c2nc3nc(C)cc(N4CCN(c5cccc(C)c5)C(C)C4)n3n2)cc1 (centres undefined)	-13%	?	.	.	i	i
CC(C)NC(=O)C1(C)CCCN1Cc1ccccc1 (centres undefined)	-30%	?	23%	4%	i	i
Cc1cc(F)ccc1C(O)c1ncc(-c2cccc(F)c2)[nH]1 (centres undefined)	-9%	?	-14%	-6%	i	i
CN(C)CCNC(=O)c1cccc(-c2cnc3c(NC=O)cc(-c4cc(F)c(F)c(F)c4)cn23)c1	4.1µM*	3.3µM*	?	18µM*	i	i
COc1cc(OC)cc(C(=O)NC(C(=O)NNC(=O)CN(C)S(=O)(=O)c2ccc(C)cc2)C(C)C)c1 (centres undefined)	6%	?	-2%	-10%	i	i
Cc1cc(C(=O)N2CCC(C)(C(=O)NS(=O)(=O)C3CC3)C2)n(C(C)(C)C)n1 (centres undefined)	1%	26%	25%	23%	i	i
CCOC(=O)c1ccc(N2C(=O)c3n[nH]c(-c4ccco4)c3C2c2ccc(F)cc2)cc1 (centres undefined)	23µM*	23µM*	.	.	i	i
COc1ccc(OC)c(N/C(=N/C(=S)Nc2ccccc2)Nc2nc(C)cc(C)n2)c1	?	8.2µM*	6%	6%	i	i
CCS(=O)(=O)N1CCN(c2ncnc3sc(C)c(C)c23)CC1	-24%	?	-20%	-4%	?	i
COc1ccc(NC(=O)Nc2cccc3ccccc23)c(OC)c1	?	4%	?	?	i	i
CCN1C(=O)C2(c3ccccc31)c1c(oc3ccc(C)cc3c1=O)C(=O)N2CCCOC(C)C (centres undefined)	?	?	.	.	i	i
COc1cc2oc(=O)c(CC(=O)N3CCCCC3)c(C)c2cc1Cl	-1%	3%	.	.	i	i
Cc1cc(=O)[nH]c(Nc2cccc(C(F)(F)F)c2)n1	?	23µM*	-15%	-20%	i	?
O=C(COc1ccccc1-c1nc(-c2ccccc2)no1)Nc1ccccc1[N+](=O)[O-]	9%	-5%	.	.	i	i
C=CCN(CC=C)S(=O)(=O)c1ccc(NC(=S)NC(=O)c2ccco2)cc1	?	18µM*	-14%	0%[9.24 µM]	13µM*	?
CCN(C(=O)Cn1nnc2sc(-c3ccccc3)cc2c1=O)c1cccc(C)c1	16µM*	?	.	.	i	i
CCc1nc2ccc(C(=O)NCCc3ccc(OC)cc3)cc2nc1CC	?	?	5%	12%	i	i
O=C(NCC1CCCN(C(=O)CN2CCCCC2)C1)c1ccccc1Cl (centres undefined)	20%	-1%	0%	0%	i	i
Cn1c(SCc2ccccc2)nc(N)c(N=O)c1=O	?	15µM*	-5%	-14%	i	i
Cc1ccc(CN2CCc3nnc(C(NC(=O)c4ccoc4)C(C)C)n3CC2)cc1C (centres undefined)	7%	-9%	.	.	.	.
CCCn1cnc2c(=S)nc(N)[nH]c21	0%	3%	3%	13%	i	i
SMILES	TDP1 cell CPT	TDP1 cell noCPT	HT1080NT lethal	HT1080 IDH1KD tx	KB-V1 MDR tox	KB-3-1 tox
N#CC1(Cc2ccc([N+](=O)[O-])cc2)c2ccccc2C=CN1C(=O)c1ccccc1 (centres undefined)	?	15µM*	10%	7%	i	i
O=[N+]([O-])c1cc(-c2nc(-c3ccncc3)no2)cc([N+](=O)[O-])c1	10µM*	10µM*	19%	28%	i	i
CCOC(=O)c1ccc(N2C(=O)c3n[nH]c(-c4ccco4)c3C2c2cccc(F)c2)cc1 (centres undefined)	18µM*	21µM*	.	.	i	i
COc1cc2nc(N3CCCN(C)CC3)nc(OC3CCN(C)CC3)c2cc1OC	?	14µM*	.	.	i	i
CCCn1c(-c2cccs2)nc2nc3ccccc3nc21	18µM*	16µM*	2%	2%	i	i
COc1cccc(C(=O)OCC(=O)Nc2ccc3c(c2)OCCO3)c1	-25%	?	4%	-6%	i	i
CN(C)C(=O)CSc1cccc2cccnc12	4.6µM*	4.6µM*	?	?	?	?
Cc1noc(C)c1C(=O)OCC(=O)Nc1ncc(Cl)c(C)c1Cl	-16%	-9%	8%	13%	?	i
O=c1oc2cc(O)ccc2cc1-c1nnc(Nc2ccccc2F)s1	7%	-20%	.	.	.	.
Cc1ccc(C(=O)CSc2nnc3c4ccccc4nc(C(C)(C)C)n23)cc1	?	12µM*	23%	0%	?	23µM*
Cc1ccc(SC2=C(C(=O)O)CCCC2)cc1	-10%	-22%	28%	15%	i	i
Cc1cccc(C)c1OCC(=O)Nc1cccc(NC(=O)c2ccco2)c1	?	?	-20%	-17%	?	i
COC(=O)Nc1ccc(S(=O)(=O)N2CCCc3cccc(O)c32)cc1	13µM*	10µM*	?	?	?	?
CCOc1ccc(NC(=O)CSc2nc3c(c(=O)n2C)SC(C)C3)cc1 (centres undefined)	16µM*	?	14%	-1%	i	i
COC(=O)/C=C\C(C#N)(C#N)N=Cc1ccc(OC)cc1	1.3µM*	0.65µM*	?	5.8µM*	i	?
CCOC(=O)CS(=O)(=O)c1nc(-c2ccccc2)cc(C(F)(F)F)n1	0.65µM*	1.6µM*	9.2µM*	6.5µM*	?	13µM*
